Test systems include DU-145 prostate; K-562 leukemia; MALME-3M melanoma; MDA-MB-231 breast; RXF 393 renal; SF-268 CNS; SF-295 CNS; SF-539 CNS; M14 melanoma; UACC-257 melanoma.
What all share (assay): NCI-60 one-dose screen, 48 h (100 = growth as untreated, 0 = no growth, -100 = all killed)
Holding throughout (settings): 10 µM

This is part of a sample that, as a whole, favours compounds with a hit. Of some 83,000 tested, about 20% had one in any assay.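 Cell lines were cultured in 96-well plates, exposed to a single compound concentration, and assessed for percent growth 48 hours later.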 A number with no mark means an inactive call. The source made the active and inactive calls. Rule for the calls: active = growth percent below 10; inactive = the rest.

Turning to `O=S(=O)(NCCCNc1nccc(-c2cn(-c3ccccc3)nc2-c2ccc(Cl)c(O)c2)n1)c1ccccc1`, the growth in the experiment on DU-145 prostate was 81.4%; with K-562 leukemia, 65%; in the experiment with MALME-3M melanoma it was 125%; in the experiment with MDA-MB-231 breast, 71.6%; in the experiment with RXF 393 renal it was 74.2%; in the experiment on SF-268 CNS, 68.5%. Further, the growth with SF-295 CNS was 63.2%; in the experiment on SF-539 CNS it was 88.9%; in the experiment with M14 melanoma, 60.7%.

In the case of `CC(C)(C)c1ccc(S(=O)(=O)N[C@H]2CC[C@H]3[C@@H]4CCc5cc(O)c([N+](=O)[O-])cc5[C@H]4CC[C@]23C)cc1`, the growth in the experiment with DU-145 prostate is 67.4%; with K-562 leukemia it was 70.1%; with MALME-3M melanoma, 67.1%; with MDA-MB-231 breast it was 35.7%; in the experiment with RXF 393 renal, 42.5%; in the experiment with SF-268 CNS, 72.6%. For the same compound, the figures for the growth with SF-539 CNS and in the experiment with UACC-257 melanoma were 81.5% and 77.7%, respectively.

For `CCn1cc(CNc2ccc(C(=O)Nc3ccc4ccccc4c3)cc2)c(C)n1`, the growth in the experiment with DU-145 prostate is 61.2%; in the experiment with K-562 leukemia it was 59.5%; in the experiment on MALME-3M melanoma, 62.5%; with MDA-MB-231 breast it was 83.8%; with RXF 393 renal, 86%; in the experiment on SF-268 CNS, 76.4%. The growth with SF-295 CNS is 64.2%; with SF-539 CNS it was 83.3%; in the experiment on M14 melanoma, 45.1%.

`O=C(O)c1ccc(-n2cc(CNc3ccc(Cl)cc3)c(-c3ccccc3)n2)cc1`: the growth in the experiment with DU-145 prostate is 95.7%; in the experiment on K-562 leukemia, 77.5%; in the experiment on MALME-3M melanoma, 79.9%; in the experiment with MDA-MB-231 breast, 88.6%; in the experiment on RXF 393 renal it was 98.6%; in the experiment on SF-268 CNS, 100%. The results for the growth with SF-295 CNS, in the experiment on SF-539 CNS and in the experiment on M14 melanoma were 80.5%, 82.6% and 94.3%, respectively.

With `Cn1c2ccccc2c2c3[nH][nH]c(=O)c3c3c4ccccc4[nH]c3c21`, the growth in the experiment on DU-145 prostate was 10.5%; in the experiment with K-562 leukemia, 32.3%; in the experiment on MALME-3M melanoma, 92.3%; with MDA-MB-231 breast, 19.8%; in the experiment on RXF 393 renal it was -36.7% (active); with SF-268 CNS, 25%. The growth in the experiment on SF-295 CNS is 81.3%; with SF-539 CNS, -20.8% (active); with M14 melanoma, 17.4%.

In the case of `Cc1ccc(/C=C/C(=O)C(=O)/C=C/c2ccc(C)cc2)cc1`, the growth with DU-145 prostate was 112%; in the experiment with K-562 leukemia it was 95.2%; in the experiment with MALME-3M melanoma, 96.8%; in the experiment with MDA-MB-231 breast, 106%; in the experiment with RXF 393 renal, 117%; in the experiment with SF-268 CNS, 108%. Besides, the growth in the experiment with SF-295 CNS is 101%; with SF-539 CNS, 96.2%; in the experiment on M14 melanoma, 95.2%.

As to `N#Cc1c(N)nc(-c2cc(F)cc(C(F)(F)F)c2)nc1-c1ccccc1F`, the growth in the experiment on DU-145 prostate is 61%; in the experiment on K-562 leukemia, 56.7%; in the experiment on MALME-3M melanoma it was 33.2%; in the experiment with MDA-MB-231 breast it was 21.3%; in the experiment with RXF 393 renal it was 37.4%; in the experiment with SF-268 CNS, 55.3%. Also, the growth in the experiment on SF-295 CNS was 35.2%; in the experiment with SF-539 CNS it was 52.1%; in the experiment on M14 melanoma it was 63.1%.

With `Cc1cc(CSc2ccccc2C(=O)N2CC=C(c3ccccc3)CC2)on1`, the growth is 107% in the experiment on DU-145 prostate; 89.1% in the experiment with K-562 leukemia; 95.8% in the experiment with MALME-3M melanoma; 95.3% in the experiment with MDA-MB-231 breast; 107% with RXF 393 renal; 108% in the experiment with SF-268 CNS. Further, the growth in the experiment with SF-295 CNS was 99.6%; with SF-539 CNS, 92.9%; in the experiment on M14 melanoma, 108%.

Take `CNC(=O)c1cc(Oc2ccc3c(c2)sc2nc(-c4ccc(NC(=O)Nc5ccc(Cl)c(C(F)(F)F)c5)cc4)cn23)ccn1`: the growth was 75.5% in the experiment on DU-145 prostate; 74.7% in the experiment with K-562 leukemia; 83.7% in the experiment with MALME-3M melanoma; 77.4% with MDA-MB-231 breast; 84.6% with RXF 393 renal; 84.8% with SF-268 CNS. The figures for the growth in the experiment with SF-295 CNS, in the experiment with SF-539 CNS and with M14 melanoma were 76.3%, 56.2% and 85.5%, respectively.

For the compound `O=C(CCNC(=O)c1nc(-c2ccccc2)n(-c2ccc(Cl)cc2)n1)NO`, the growth in the experiment on DU-145 prostate is 102%; with K-562 leukemia, 105%; in the experiment with MALME-3M melanoma, 97.4%; in the experiment with MDA-MB-231 breast, 102%; with RXF 393 renal it was 99.6%; with SF-268 CNS, 93.9%. Also, the growth in the experiment with SF-295 CNS is 99%; in the experiment on SF-539 CNS, 84.6%; with M14 melanoma, 97%.

Turning to `O=C(CCCNC(=O)c1nc(-c2ccccc2)n(-c2ccccc2)n1)NO`, the growth in the experiment with DU-145 prostate was 108%; in the experiment on K-562 leukemia, 106%; in the experiment on MALME-3M melanoma, 99.4%; in the experiment with MDA-MB-231 breast, 103%; in the experiment on RXF 393 renal it was 103%; in the experiment on SF-268 CNS, 105%. The growth with SF-295 CNS is 105%; in the experiment with SF-539 CNS, 107%; in the experiment with M14 melanoma it was 98%.

As to `CNC(=O)c1cc(Oc2ccc3c(c2)sc2nc(-c4ccc(N)cc4)cn23)ccn1`, the growth with DU-145 prostate is 7.79% (active); in the experiment with K-562 leukemia, 12%; in the experiment with MALME-3M melanoma it was 66.8%; in the experiment on MDA-MB-231 breast, 22.2%; in the experiment on RXF 393 renal it was 43.8%; with SF-268 CNS, 41.9%. Moreover, the figures for the growth with SF-295 CNS, in the experiment on SF-539 CNS and in the experiment on M14 melanoma were 18%, 6.43% (active) and 15.5%, respectively.

Consider `COc1cc2c3c(n([C@@H]4CCOC4)c(=O)c2cc1OC)-c1cc2c(cc1C3=O)OCO2`, for which the growth with DU-145 prostate was 24.2%; in the experiment on K-562 leukemia it was 55%; with MALME-3M melanoma it was 75.6%; in the experiment with MDA-MB-231 breast, 91%; in the experiment on RXF 393 renal, 52.4%; in the experiment on SF-268 CNS it was 35%. Also, the growth in the experiment with SF-295 CNS is 1.17% (active); in the experiment with SF-539 CNS it was -3.51% (active); with M14 melanoma, 16.5%.

(Values after PubChem BioAssay (NCI).)
